Not all results are given here.
aSyn UTR act = Activators via SNCA 5'UTR binding, MLPCN; alpha-synuclein 5'UTR reporter, activators screen; activity score, % (tested at 7.5 µM), hits read low; 300,000 tested, 7.1% active; in the data active = activity score below about -60%
The depositor's hits bear a star.

SMILES | aSyn UTR act
C=CCc1ccc(OCC(O)COCC)c(OC)c1 (stereo not drawn) | -76.3*
Cc1ccc(NC(=O)Cc2noc3ccccc23)cc1 | -172.8*
CCCCN(C)C(=O)CCC(=O)Nc1ccc2nc(N3CCOCC3)cc(C)c2c1 | -75.7*
Cc1ccc(S(=O)(=O)N2CCCCC2CCNC(=O)C(=O)NCCc2ccco2)cc1 (stereo not drawn) | -101.8*
CN1C(=O)/C(=C2\SC(=S)N(CCCCCC(=O)O)C2=O)c2ccccc21 | -66.7*
COc1ccc(CCNc2ncnc3sc(C)cc23)cc1OC | 77.4
Cc1cccc(-n2c(C)cc(C=C3C(=O)c4ccccc4C3=O)c2C)c1 | -90.6*
Cc1cc(NC(=O)c2cc(C(C)C)on2)no1 | -139.8*
Cc1cccc2c1-c1sc(C(=O)N3CCCCC3)cc1CO2 | -99.7*
O=C(NCC1CCCO1)c1cc2ccccc2cc1O (stereo not drawn) | -125.2*
O=c1c(Br)c(N2CCCC2)cnn1-c1ccccc1 | -138.4*
CCOC(=O)c1cnc(SCc2cccc(C)c2)nc1N | -89.3*
Cc1ccc(NC(=O)COc2ccccc2C=O)cc1Cl | -121.1*
C=CCc1cccc(/C=N/NC(=O)CNc2ccccc2)c1O | 73.9
CC(C)Oc1cccc(-c2cc(C(=O)NC(=S)N(C)c3ccccc3C(=O)O)c3ccccc3n2)c1 | -74.7*
COc1ccc(CNS(=O)(=O)c2cc3c(cc2C)N(C)CCO3)cc1 | -65.0*
Cc1c(C(=O)NCCCN2CCOCC2)oc2c1C1(CCC2)SCCS1 | -70.0*
O=C(Nc1nc(-c2cccc3ccccc23)cs1)c1ccc2c(c1)S(=O)(=O)c1ccccc1C2=O | -142.8*
CC(C)NC(=S)N/N=C/c1c[nH]c2ccccc12 | -123.8*
CCOC(=O)c1sc(NC(=O)C2CCC2)cc1C | -110.0*
S=C(Nc1ccccc1)Nc1ccc(Cl)cc1Cl | -91.2*
C=CC(=O)Oc1ccc(N2Cc3ccccc3C2=O)cc1 | -113.5*
c1ccc(SCc2nc(-c3cccnc3)no2)cc1 | -103.3*
CN(C)c1ccc(NC(=O)CSc2nc(N)c(C(=O)Nc3ccc(N(C)C)cc3)s2)cc1 | -151.1*
COCC1CCN(C(=O)c2ccc3oc(CCCc4ccccc4)nc3c2)C1 (stereo not drawn) | -95.3*
SMILES | aSyn UTR act
COc1ccccc1OCCCOc1ccc([N+](=O)[O-])cc1Cl | -119.1*
COCCNc1oc(-c2ccc(C)cc2)nc1C#N | -107.5*
Cc1cc(C)nc(NC(=O)CSc2nc3ccccc3o2)n1 | -153.2*
C=CCNC(=O)C1CCN(c2nc(C)cc(-c3ccccc3)n2)CC1 | -96.6*
CC(C)C(=O)Nc1nnc(NC(=S)Nc2ccccc2)s1 | -126.6*
CN(C)c1ccc(Nc2nc(N)c3ccccc3n2)cc1 | 109.1
COc1ccc(/C=C2\SC(=O)N(CCNC(=O)C3CC4C=CC3C4)C2=O)cc1 (stereo not drawn) | -194.3*
O=C(CN1CCCC1)Nc1nc(-c2ccc3c(c2)CCN3C(=O)c2ccccc2F)cs1 | -123.5*
COc1ccc(-c2nnc(-c3ccc(N)cc3)o2)cc1 | -112.6*
O=C(O)COn1c(-c2ccccc2)nc2ccc([N+](=O)[O-])cc21 | -165.1*
CCS(=O)(=O)N1Cc2ccccc2CC1C(=O)Nc1nc2ccccc2[nH]1 (stereo not drawn) | -101.3*
COc1ccc2oc3ccccc3c(=O)c2c1 | -161.5*
COc1ccc(N/C=C2/Sc3ccccc3NC2=O)cc1 | -147.9*
CCn1c(C)cc(/C=C2/NC(=O)N(c3ccccc3)C2=O)c1C | -153.1*
Cc1ccc(C(=O)CSc2nnc(-c3ccco3)n2Cc2ccccc2)cc1 | -96.8*
COc1ccc(CC(=O)Nc2ccc(-c3ccc4nnc(C)n4n3)cc2)cc1OC | -75.2*
COc1ccc2c(c1)CCc1c(C(=O)N3CCCc4ccccc43)noc1-2 | -65.6*
O=C(CSc1nnc(-c2ccccc2Cl)o1)N1CCCC1 | -68.4*
C/C(=N\N=C(/N)c1nonc1N)c1ccc2c(c1)OCO2 | -109.6*
CC(C)Oc1ccccc1C1CC(=O)Nc2cc3c(cc21)OCO3 (stereo not drawn) | 90.6
O=C(Nc1ccccc1F)c1ccc2ncsc2c1 | -175.4*
O=C/C(=C\Nc1ccccn1)c1nc2ccccc2o1 | -106.9*
C=CCn1c(O)c(N=NC(=S)Nc2ccc(OC)c(Cl)c2)c2ccccc21 | 60.8
COc1ccc2oc(C(=O)OCC(=O)/C(C#N)=C(\C)N)c(C)c2c1 | -81.3*
Cc1ccc(NC(=O)NCc2c(C)nn(C)c2C)cc1Cl | -157.2*
SMILES | aSyn UTR act
O=C(CSc1nnc(-c2ccco2)o1)N1CCCCC1 | -95.0*
CS(=O)(=O)Nc1cccc(C2=NN(S(C)(=O)=O)C(c3ccc4c(c3)OCO4)C2)c1 (stereo not drawn) | -85.9*
COc1cccc(Nc2cc(C)c3ccccc3n2)c1 | -62.7*
C(=N\Nc1nncc2ccccc12)/c1ccccn1 | 97.8
c1ccc2[nH]c(NCc3ccc4c(c3)OCO4)nc2c1 | -179.5*
COc1ccc(C(=O)Nc2ccc(C)cn2)c(OC)c1 | 115.5
Clc1ccccc1CSc1nnc(-c2ccncc2)o1 | -127.1*
Cc1[nH]c2ccccc2c(=O)c1C(=O)/C=C/c1ccccc1 | -280.5*
CC(C)C(=O)NCCc1nc(-c2ccc(Cl)cc2)no1 | -98.7*
O=C(c1cc(-c2ccncc2)nc2c(Cl)cccc12)N1CCN(c2ccccc2F)CC1 | 99.1
Cc1nn(-c2nc3ccccc3[nH]2)c(N)c1-c1ccccc1 | -182.6*
COc1ccc(NC(=O)c2cc3ccc(O)cc3o/c2=N\O)cc1 | -155.0*
Fc1ccc(NC(=S)NN=C2CCCCCC2)cc1 | -74.9*
O=C(N/N=C/c1ccccn1)NC12CC3CC(CC(C3)C1)C2 | -105.1*
O=C(Nc1nccs1)c1ccc(-c2ccc(F)c(Cl)c2)o1 | -150.7*
O=C(CSC(=S)N1CCSCC1)c1ccc(Cl)cc1 | -151.8*
Cc1c(C(=O)N(C)c2ccc(Cl)cc2)cnn1-c1ccccc1 | -64.0*
O=C(N/N=C/c1cccs1)c1[nH]ncc1Br | -95.2*
Cc1c(C(=O)N2C[C@@H](C)O[C@@H](C)C2)oc2c(F)cccc12 | -73.4*
CN1C(=O)C2(Oc3ccccc3C3CC(c4ccccc4)=NN32)c2ccccc21 (stereo not drawn) | -163.7*
C=CCn1c(SCC(=O)c2[nH]c(C)c(C(=O)OC)c2C)nc2scc(-c3ccc(OC)c(OC)c3)c2c1=O | 61.3
Cn1nnnc1SCc1ccc(C(=O)Nc2ccccc2F)cc1 | -86.2*
CCOC(=O)CNC(=O)c1cc(-c2ccccn2)nc2c(C)c(Cl)ccc12 | -65.6*
O=C(Nc1ccc(Cl)c(Cl)c1)Nc1ccccc1O | -104.9*
c1ccc2c(c1)Cn1nc(Cc3nc4c(s3)CCCC4)nc1-2 | -79.3*
SMILES | aSyn UTR act
CC(C)(C)c1nnc(NC(=S)Nc2ccccc2)s1 | -166.9*
O=C(c1ccc(Br)o1)N1CCc2ccccc21 | -154.4*
c1ccc(OCCSc2nc3ccccc3[nH]2)cc1 | -127.6*
Cc1nc2ccc(NC(=O)C3COc4ccccc4O3)cc2s1 (stereo not drawn) | -141.3*
O=C(N/N=C/c1c(O)ccc2ccccc12)c1[nH]ncc1Br | 106.0
O=C(NN=C1CCCCCC1)c1ccc(Br)o1 | -81.8*
CCc1ccc(CN(C)C(=O)c2cc(COc3ccc(OC)cc3Cl)on2)nc1 | -169.7*
CCc1nc2c(c(=O)c3ccccc3n2C)c(=O)n1CCc1ccc(OC)cc1 | 74.0
CCCCOc1ccc(-c2nnc(-c3ccncc3)o2)cc1 | -124.1*
O=C(N/N=C\c1cc(Br)cs1)C1COc2ccccc2O1 (stereo not drawn) | -126.5*
COc1cccc(Nc2ncnc3sc(C)cc23)c1 | -126.2*
O=[N+]([O-])c1ccc(N/N=C/c2sc(N3CCOCC3)nc2-c2ccccc2)c(S(=O)(=O)Nc2ccc(Cl)cc2)c1 | 75.8
O=C(NNC(=S)Nc1ccc(F)cc1F)c1ccco1 | -108.6*
CS/C(N)=N/C(=S)Nc1cccc(Cl)c1 | -142.8*
O=C(Nc1ccc(Oc2ccc(NC(=O)Nc3ccc([N+](=O)[O-])cc3)cc2)cc1)Nc1ccc([N+](=O)[O-])cc1 | 90.7

Screening data (PubChem BioAssay)
